Data reported in PMC5540273 (PLoS ONE, 2017).

What was measured:
Details in all cases: concentration: 1 μM, replicates: in singlicate; n = 1
ACVR1B = system: ACVR1B
ACVR1 = system: ACVR1
ACVR2A = system: ACVR2A
ACVR2B = system: ACVR2B
ACVRL1 = system: ACVRL1
ADCK3 = system: T1, ADCK3
T1 construct: gene CABC1

ADCK4 = system: ADCK4
AKT1 = system: AKT1
AKT2 = system: AKT2
AKT3 = system: AKT3
ALK = system: ALK
AMPK-alpha1 = system: T2, AMPK-alpha1
T2 construct: gene PRKAA1

AMPK-alpha2 = system: T3, AMPK-alpha2
T3 construct: gene PRKAA2

ANKK1 = system: ANKK1
ARK5 = system: T4, ARK5
T4 construct: gene NUAK1

ASK1 = system: T5, ASK1
T5 construct: gene MAP3K5

ASK2 = system: T6, ASK2
T6 construct: gene MAP3K6

AURKA = system: AURKA
AURKB = system: AURKB
AURKC = system: AURKC
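Note: KINOMEscan kinase panel screen.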

Row | Compound | %Inh (ACVR1B) | %Inh (ACVR1) | %Inh (ACVR2A) | %Inh (ACVR2B) | %Inh (ACVRL1) | %Inh (ADCK3) | %Inh (ADCK4) | %Inh (AKT1) | %Inh (AKT2) | %Inh (AKT3) | %Inh (ALK) | %Inh (AMPK-alpha1) | %Inh (AMPK-alpha2) | %Inh (ANKK1) | %Inh (ARK5) | %Inh (ASK1) | %Inh (ASK2) | %Inh (AURKA) | %Inh (AURKB) | %Inh (AURKC)
1 | CCC(=O)c1c(-c2ccccc2)c2cc(Cl)ccc2c(=O)n1Cc1cc(S(C)(=O)=O)n(CC(N)=O)n1 | 0% | 0% | 14% | 0% | 0% | 29% | 0% | 0% | 0% | 0% | 0% | 0% | 0% | 0% | 0% | 0% | 0% | 0% | 0% | 0%
2 | CN1C(=O)C(Nc2ccccc2)=C(c2ccccc2)C1=O [SB-300079] | 8% | 0% | 0% | 0% | 0% | 0% | 25% | 0% | 0% | 0% | 7% | 0% | 1% | 15% | 0% | 0% | 0% | 0% | 21% | 0%
3 | COC(=O)c1c(-c2ccccc2)c2cc(Br)ccc2c(=O)n1Cc1ccc(S(C)(=O)=O)cc1 | 0% | 15% | 0% | 0% | 0% | 12% | 8% | 14% | 28% | 0% | 52% | 15% | 9% | 0% | 11% | 2% | 0% | 35% | 20% | 0%
4 | O=C(Nc1ccc2c(c1)OCO2)NC1CCN(c2ccnc(NCc3ccc(F)cc3)n2)CC1 [GSK1379859] | 0% | 0% | 0% | 0% | 0% | 0% | 30% | 0% | 5% | 0% | 9% | 0% | 0% | 0% | 6% | 0% | 0% | 11% | 0% | 24%
5 | CCC(=O)c1c(-c2ccccc2)c2cc(Cl)ccc2c(=O)n1Cc1cc(C(=O)NC2CC2)n(C)n1 | 0% | 0% | 0% | 0% | 0% | 0% | 10% | 0% | 7% | 0% | 32% | 22% | 5% | 0% | 0% | 0% | 0% | 22% | 26% | 0%
6 | COc1cc2nccc(Nc3cccc(Oc4ccccc4)c3)c2cc1OC.Cl [GW284543] | 12% | 0% | 0% | 0% | 0% | 32% | 22% | 0% | 7% | 0% | 1% | 12% | 0% | 0% | 0% | 0% | 0% | 5% | 0% | 0%
7 | COc1ccc(-c2cc3c(C)nc(N)nc3n([C@H]3CC[C@H](OCCO)CC3)c2=O)cn1 | 9% | 4% | 0% | 0% | 0% | 0% | 0% | 6% | 0% | 1% | 0% | 5% | 2% | 0% | 0% | 11% | 0% | 0% | 0% | 7%
8 | OCCCNc1nccc(-c2c(-c3cccc(C(F)(F)F)c3)nn3cc(C(F)(F)F)ccc23)n1 [GW630813] | 0% | 0% | 0% | 0% | 0% | 68% | 43% | 0% | 0% | 0% | 0% | 0% | 0% | 5% | 0% | 0% | 0% | 17% | 0% | 7%
9 | COc1cccc(-n2cnc3c(N)ncnc32)c1 [SKF-97416] | 22% | 0% | 3% | 0% | 11% | 0% | 8% | 1% | 0% | 22% | 56% | 2% | 15% | 14% | 0% | 4% | 35% | 0% | 31% | 5%
10 | Cc1cccc(-c2cc(-c3c[nH]nc3-c3ccccn3)ccn2)c1 [GW679395] | 0% | 0% | 0% | 3% | 0% | 3% | 22% | 0% | 1% | 0% | 30% | 0% | 0% | 0% | 0% | 5% | 0% | 8% | 15% | 0%
11 | Cc1cccc(-c2nc(Nc3ccc4c(cnn4C)c3)c3ccccc3n2)n1 [GW876731] | 64% | 0% | 2% | 0% | 0% | 8% | 4% | 21% | 0% | 20% | 0% | 0% | 17% | 16% | 5% | 0% | 10% | 24% | 6% | 0%
12 | CCc1nc(-c2cccc(C)c2)c(-c2ccncc2)s1 | 20% | 3% | 5% | 0% | 5% | 55% | 0% | 0% | 0% | 0% | 0% | 0% | 0% | 0% | 17% | 0% | 0% | 0% | 13% | 0%
13 | C[C@@H]1CC[C@H](C(=O)NC2CCCCC2)CN1c1cc(-c2ccc3c(N)n[nH]c3c2)nc(N)n1 [GSK2291363] | 0% | 0% | 0% | 0% | 0% | 22% | 49% | 0% | 11% | 0% | 29% | 7% | 14% | 20% | 6% | 9% | 7% | – | 24% | 69%
14 | COc1ccc(-c2cc3c(C)nc(N)nc3n([C@H]3CC[C@H](O)CC3)c2=O)cn1 | 0% | 0% | 0% | 0% | 0% | 0% | 0% | 0% | 0% | 0% | 0% | 0% | 0% | 0% | 4% | 6% | 0% | 0% | 0% | 0%
15 | CCC(=O)c1c(-c2ccccc2)c2cc(Cl)ccc2c(=O)n1Cc1cc(S(C)(=O)=O)n(CC(F)F)n1 | 0% | 0% | 0% | 0% | 0% | 0% | 0% | 0% | 0% | 0% | 0% | 0% | 8% | 0% | 5% | 0% | 0% | 0% | 11% | 0%
